# Measured values reported in the supplement of paper PMC4466140.
# Target: AgAbp1
# Experiment: SPOT peptide array binding signal intensity (averaged, normalized) (arbitrary units (background-subtracted, floor 0; scale differs between SH3 domains)); higher = stronger binding of the SH3 domain to the peptide
# Outline: (§1)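 Binding signal refers to normalized, background-subtracted spot intensity averaged over replicates, expressed in arbitrary units that differ between domains. GST-fused SH3 domains from four yeast species were incubated at 10 μg/ml overnight at 4°C on cellulose membranes of synthetic 15-mer peptides with cysteines replaced by serines. Bound protein was detected with anti-GST antibody, an HRP anti-mouse secondary and luminol, and quantified with Genespotter.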
row,Binder,SPOT peptide array binding signal intensity
1,KNPRRQLQIPRQQPS,242

# Target: AgBbc1
# Experiment: as above
# Outline: as §1
row,Binder,SPOT peptide array binding signal intensity
1,KNPRRQLQIPRQQPS,60.8

# Target: AgBem1-D1
# Experiment: as above
# Outline: as §1
row,Binder,SPOT peptide array binding signal intensity
1,KNPRRQLQIPRQQPS,73

# Target: AgBzz1-D1
# Experiment: as above
# Outline: as §1
row,Binder,SPOT peptide array binding signal intensity
1,KNPRRQLQIPRQQPS,77

# Target: AgBzz1-D2
# Experiment: as above
# Outline: as §1
row,Binder,SPOT peptide array binding signal intensity
1,KNPRRQLQIPRQQPS,44

# Target: AgCyk3
# Experiment: as above
# Outline: as §1
row,Binder,SPOT peptide array binding signal intensity
1,KNPRRQLQIPRQQPS,≤ 0

# Target: AgFus1
# Experiment: as above
# Outline: as §1
row,Binder,SPOT peptide array binding signal intensity
1,KNPRRQLQIPRQQPS,9.5

# Target: AgHof1
# Experiment: as above
# Outline: as §1
row,Binder,SPOT peptide array binding signal intensity
1,KNPRRQLQIPRQQPS,55.8

# Target: AgHse1
# Experiment: as above
# Outline: as §1
row,Binder,SPOT peptide array binding signal intensity
1,KNPRRQLQIPRQQPS,142

# Target: AgLsb1
# Experiment: as above
# Outline: as §1
row,Binder,SPOT peptide array binding signal intensity
1,KNPRRQLQIPRQQPS,100

# Target: AgLsb4
# Experiment: as above
# Outline: as §1
row,Binder,SPOT peptide array binding signal intensity
1,KNPRRQLQIPRQQPS,25

# Target: AgMyo5
# Experiment: as above
# Outline: as §1
row,Binder,SPOT peptide array binding signal intensity
1,KNPRRQLQIPRQQPS,7

# Target: AgNbp2
# Experiment: as above
# Outline: as §1
row,Binder,SPOT peptide array binding signal intensity
1,KNPRRQLQIPRQQPS,16.5

# Target: AgRvs167
# Experiment: as above
# Outline: as §1
row,Binder,SPOT peptide array binding signal intensity
1,KNPRRQLQIPRQQPS,2.67

# Target: AgSho1
# Experiment: as above
# Outline: as §1
row,Binder,SPOT peptide array binding signal intensity
1,KNPRRQLQIPRQQPS,≤ 0

# Target: AgSla1-D1-D2
# Experiment: as above
# Outline: as §1
row,Binder,SPOT peptide array binding signal intensity
1,KNPRRQLQIPRQQPS,44

# Target: AgSla1-D3
# Experiment: as above
# Outline: as §1
row,Binder,SPOT peptide array binding signal intensity
1,KNPRRQLQIPRQQPS,2.5

# Target: CaAbp1-D1
# Experiment: as above
# Outline: as §1
row,Binder,SPOT peptide array binding signal intensity
1,KNPRRQLQIPRQQPS,728

# Target: CaAbp1-D2
# Experiment: as above
# Outline: as §1
row,Binder,SPOT peptide array binding signal intensity
1,KNPRRQLQIPRQQPS,464

# Target: CaBbc1
# Experiment: as above
# Outline: as §1
row,Binder,SPOT peptide array binding signal intensity
1,KNPRRQLQIPRQQPS,218

# Target: CaBem1-D1
# Experiment: as above
# Outline: as §1
row,Binder,SPOT peptide array binding signal intensity
1,KNPRRQLQIPRQQPS,73

# Target: CaBzz1-D1
# Experiment: as above
# Outline: as §1
row,Binder,SPOT peptide array binding signal intensity
1,KNPRRQLQIPRQQPS,84

# Target: CaBzz1-D2
# Experiment: as above
# Outline: as §1
row,Binder,SPOT peptide array binding signal intensity
1,KNPRRQLQIPRQQPS,42

# Target: CaCyk3
# Experiment: as above
# Outline: as §1
row,Binder,SPOT peptide array binding signal intensity
1,KNPRRQLQIPRQQPS,7

# Target: CaFus1
# Experiment: as above
# Outline: as §1
row,Binder,SPOT peptide array binding signal intensity
1,KNPRRQLQIPRQQPS,208

# Target: CaHof1
# Experiment: as above
# Outline: as §1
row,Binder,SPOT peptide array binding signal intensity
1,KNPRRQLQIPRQQPS,≤ 0

# Target: CaHse1
# Experiment: as above
# Outline: as §1
row,Binder,SPOT peptide array binding signal intensity
1,KNPRRQLQIPRQQPS,1

# Target: CaLsb1
# Experiment: as above
# Outline: as §1
row,Binder,SPOT peptide array binding signal intensity
1,KNPRRQLQIPRQQPS,0.5

# Target: CaLsb4
# Experiment: as above
# Outline: as §1
row,Binder,SPOT peptide array binding signal intensity
1,KNPRRQLQIPRQQPS,51.5

# Target: CaMyo5
# Experiment: as above
# Outline: as §1
row,Binder,SPOT peptide array binding signal intensity
1,KNPRRQLQIPRQQPS,5
